Reference: PubChem BioAssay AID1852 (Sanford-Burnham Center for Chemical Genomics, 2009)
Hit rate of the full screen: of about 2,500 compounds, about 1,100 (44%) were called active. So high a share suggests a set chosen from earlier hits. The list shows a part of the results. A number with no mark means an inactive call.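 The calls were made as follows: active = inhibition above 50% at 4 µM in the single-point screen; inactive = inhibition of 50% or less.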

Test: TNF-a-driven NF-kB reporter inhibitors, primary screen, selectivity assay for NOD1/NOD2 signaling inhibitor project, cell-based, HEK293T NF-kB-Luc, luminescence (AID 1852)
Conditions: TNF-a induced, 14 h, at 4 µM, hits give high values

Q: Which inhibition does the source give for `CCc1ccc(CN(C)C(=O)CCc2nc3ccccc3n(-c3ccc(OC)cc3)c2=O)cc1` here?
A: 41.1%

Q: For `COc1cc(/C=N/NC(=O)c2ccc(COc3cc(C)ccc3C(C)C)cc2)cc(OC)c1O`, which inhibition is on record?
A: 40.7%

Q: With `OCCCNc1cc(-c2ccnc(Nc3cccc(Cl)c3)n2)ccn1` as the compound, how does the inhibition read?
A: 96.3% (active)

Q: For `COc1cccc(N2CCN(c3ncnc4c3[nH]c3ccc(F)cc34)CC2C)c1` (stereo unspecified), which inhibition is on record?
A: 110% (active)

Q: With `CCC(=O)NC(c1cccs1)c1cc([N+](=O)[O-])c2cccnc2c1O` (stereo unspecified) as the compound, how does the inhibition read?
A: 86.2% (active)

Q: Which inhibition does the source give for `NC(=O)c1c(NC(=O)C(=O)N2CCOCC2)sc2c1CCCC2` here?
A: 29.8%

Q: Which inhibition does the source give for `Cc1ccc(C)c(OCC(=O)Nc2nc3ccc([N+](=O)[O-])cc3s2)c1C` here?
A: 43.5%

Q: For `COc1ccc(C)cc1S(=O)(=O)N(CC(=O)Nc1cccc([N+](=O)[O-])c1)c1ccc(C)cc1`, which inhibition is on record?
A: 16.5%

Q: For `CCN1/C(=C\c2ccc3ccccc3[n+]2CC)Sc2cc(C)ccc21`, which inhibition is on record?
A: 55.6% (active)

Q: For `Cc1ccc(NC(=O)c2cnc(N3CCN(c4ccccn4)CC3)c3ccccc23)c(Br)c1`, which inhibition is on record?
A: 99.8% (active)

Q: For `COc1c(F)c(F)c(C(=O)Nc2cccc(Cl)c2N2CCOCC2)c(F)c1F`, which inhibition is on record?
A: 46.2%

Q: Which inhibition does the source give for `O=C(Nc1cc(S(=O)(=O)Nc2ccccc2Cl)ccc1O)c1cc2c(s1)CCCC2` here?
A: 36.1%

Q: Which inhibition does the source give for `COc1ccc(Cc2nc3ccc(C(=O)N4CCN(C)C(C)C4)cc3o2)cc1OC` (stereo unspecified) here?
A: 45.4%

Q: For `Cc1csc2ncnc(N3CCN(C(=O)Nc4ccc(OC(F)(F)F)cc4)CC3)c12`, which inhibition is on record?
A: 102% (active)

Q: With `O=C(c1ccccc1)N1CCSc2sccc2C1=O` as the compound, how does the inhibition read?
A: 52.7% (active)

Q: With `Nc1[nH]n2c(=O)cc(-c3ccccc3)nc2c1N=Nc1ccccc1` as the compound, how does the inhibition read?
A: 64.7% (active)

Q: With `Cc1ccc(-n2c(C)c([N+](=O)[O-])c3ccc(O)cc32)cc1` as the compound, how does the inhibition read?
A: 40.4%

Q: For `O=[N+]([O-])c1ccc(O)c(/C=N/Nc2ccccc2[N+](=O)[O-])c1`, which inhibition is on record?
A: 69.5% (active)

Q: With `O=C(NCc1ccccc1)C1CCCN1S(=O)(=O)c1ccc(F)cc1` (stereo unspecified) as the compound, how does the inhibition read?
A: 21.4%

Q: Which inhibition does the source give for `COc1ccc(N=C2NC(=O)/C(=C/c3ccc(O)c(OC)c3)S2)cc1` here?
A: 70.8% (active)

Q: Which inhibition does the source give for `c1ccc(CCCNc2ncccn2)cc1` here?
A: 19%

Q: With `c1cnc(N2CCN(c3ccc4ccccc4n3)CC2)nc1` as the compound, how does the inhibition read?
A: -118%

Q: With `N=C1SCC(=O)N1c1ncc(Cc2ccc(F)cc2)s1` as the compound, how does the inhibition read?
A: 109% (active)

Q: Which inhibition does the source give for `CCCCNC(=O)c1sc(=S)n2c1[nH]c(=O)c1ccccc12` here?
A: 69.9% (active)

Q: Which inhibition does the source give for `O=C(CN1CCN(Cc2ccccc2)CC1)N1N=CCC1c1ccccc1` (stereo unspecified) here?
A: 21.7%

Q: Which inhibition does the source give for `Cn1c(O)c(N=NC(=S)Nc2ccccc2F)c2cc(S(=O)(=O)N3CCOCC3)ccc21` here?
A: 12.5%

Q: For `CC1C/C(=C/c2ccncc2)C(=O)/C(=C/c2ccncc2)C1` (stereo unspecified), which inhibition is on record?
A: 106% (active)

Q: Which inhibition does the source give for `Cc1csc2ncnc(NC3CCN(Cc4ccccc4)CC3)c12` here?
A: 32.1%

Q: For `CCc1cc(C(=O)NC2CCCN(Cc3ccccc3F)C2)n(C)n1` (stereo unspecified), which inhibition is on record?
A: 57.5% (active)

Q: With `O=S(=O)(Nc1nc2ccccc2[nH]1)c1ccccc1` as the compound, how does the inhibition read?
A: 34.8%

Q: Which inhibition does the source give for `CCN(CC)S(=O)(=O)c1cccc(-n2c(O)c(C=Nc3ccccc3C(=O)O)c3ccccc3c2=O)c1` here?
A: 70.1% (active)

Q: Which inhibition does the source give for `COc1ccc(NS(=O)(=O)c2ccc(NC(=O)c3ccc(CN4CCOCC4)cc3)cc2)cc1` here?
A: 37.6%

Q: With `CCc1ccc(NC(=O)c2cnc(N3CCN(c4ccccn4)CC3)c3ccccc23)cc1` as the compound, how does the inhibition read?
A: 78.3% (active)

Q: With `COc1ccc(C)cc1NC(=O)CSc1ccc(-c2ccco2)nn1` as the compound, how does the inhibition read?
A: -4.4%

Q: Which inhibition does the source give for `Cc1c(O)ccc2c(-c3ccccc3)cc(=O)oc12` here?
A: 30.3%

Q: Which inhibition does the source give for `Cc1csc2ncnc(N3CCN(S(=O)(=O)c4cccc(C(F)(F)F)c4)CC3)c12` here?
A: 44.4%

Q: For `COc1ccc(-c2nn(-c3ccccc3)cc2/C=N/NC(=O)c2ccc(Br)o2)cc1`, which inhibition is on record?
A: 94.1% (active)

Q: For `O=S(=O)(/C(=C/c1ccc(C(F)(F)F)cc1)c1nc2ccccc2[nH]1)c1ccccc1`, which inhibition is on record?
A: 72.8% (active)

Q: Which inhibition does the source give for `O=S(=O)(NCC1CCCO1)c1ccc(-c2ccc(S(=O)(=O)NCC3CCCO3)cc2)cc1` (stereo unspecified) here?
A: 34.8%

Q: With `O=C(N/N=C/c1cn(-c2ccccc2)nc1-c1cc2ccccc2o1)c1c[nH]c2ccccc12` as the compound, how does the inhibition read?
A: -224%

Q: With `CCn1cc([N+](=O)[O-])c(C(=O)N2N=C(c3ccc(OC)cc3OC)CC2c2ccccc2O)n1` (stereo unspecified) as the compound, how does the inhibition read?
A: 86.6% (active)

Q: With `COc1ccc(N(Cc2cc3cc(OC)ccc3[nH]c2=O)S(=O)(=O)c2ccc(NC(C)=O)cc2)cc1` as the compound, how does the inhibition read?
A: 16.3%

Q: Which inhibition does the source give for `O=C1OCCC1Sc1nnc(-c2ccc(Cl)cc2Cl)o1` (stereo unspecified) here?
A: 35.1%

Q: For `COc1ccc(C(=O)O/N=C(\N)c2ccc(Br)cc2)cc1`, which inhibition is on record?
A: -10.5%

Q: Which inhibition does the source give for `O=C1c2cccc(OCC(=O)N3CCCc4ccccc43)c2CCN1Cc1ccc(Br)cc1` here?
A: -77.8%

Q: Which inhibition does the source give for `Fc1ccc2[nH]c3c(N4CCc5ccccc5C4)ncnc3c2c1` here?
A: 45.8%

Q: For `N#CCCS(=O)(=O)c1nnnn1-c1ccccc1`, which inhibition is on record?
A: 75.5% (active)

Q: Which inhibition does the source give for `COc1cccc2sc(Nc3nc(-c4ccccn4)cs3)nc12` here?
A: 102% (active)

Q: Which inhibition does the source give for `COc1ccc(-n2c(Cc3cccn3C)nnc2SCC(=O)Nc2cccc(Cl)c2)cc1` here?
A: 14.7%

Q: For `O=C(OCn1ncc(Br)c(Br)c1=O)c1ccc(F)cc1`, which inhibition is on record?
A: 86.5% (active)

Q: With `COc1cccc(NC(=O)c2oc3ccc(S(=O)(=O)N4CCOCC4)cc3c2C)c1` as the compound, how does the inhibition read?
A: -31.8%

Q: With `COc1ccc(-c2csc(NC(=O)c3ccccc3NS(=O)(=O)c3ccc(C)cc3)n2)cc1` as the compound, how does the inhibition read?
A: 80.3% (active)

Q: Which inhibition does the source give for `Cc1cccc(NC(=S)N/N=C/c2ccc([N+](=O)[O-])s2)c1` here?
A: 106% (active)

Q: For `Cn1c(=O)[nH]c(=O)c2c1nc([N+](=O)[O-])n2Cc1ccccc1`, which inhibition is on record?
A: 104% (active)

Q: With `COc1ccc(C)cc1NC(=O)CSc1ccc(-c2ccccn2)nn1` as the compound, how does the inhibition read?
A: 82.9% (active)

Q: Which inhibition does the source give for `O=C(Nc1ccc(S(=O)(=O)N2CCCCC2)cc1)c1ccc(CN2CCc3ccccc3C2)cc1` here?
A: 59% (active)

Q: With `CCCCn1c(SCC(=O)N2CCN(c3ccccc3)CC2)nc2ccsc2c1=O` as the compound, how does the inhibition read?
A: 28.9%

Q: For `COc1ccccc1NS(=O)(=O)c1cccc(NC(=O)c2ccc3ccccc3n2)c1`, which inhibition is on record?
A: 15.4%

Q: Which inhibition does the source give for `Oc1ccc(N=Nc2ccccc2C(F)(F)F)c2cccnc12` here?
A: 20.4%

Q: Which inhibition does the source give for `CSCc1nnc(NC(=O)c2ccc(S(=O)(=O)N(CC(C)C)CC(C)C)cc2)o1` here?
A: 80.1% (active)

Q: Which inhibition does the source give for `O=C(O)CSc1cc(NS(=O)(=O)c2ccc(Cl)cc2)c2ccccc2c1O` here?
A: 93.9% (active)

Q: Which inhibition does the source give for `COc1cccc(OCc2cc(C(=O)NCc3cnc4ccccn34)no2)c1` here?
A: 4.4%

Q: Which inhibition does the source give for `Cc1nc(N2CCC(C(N)=O)CC2)c2c(-c3cccs3)csc2n1` here?
A: 57.4% (active)

Q: For `CCOC(=O)c1ccc2nc(Nc3nc4ccc(F)cc4s3)sc2c1`, which inhibition is on record?
A: -87.4%

Q: Which inhibition does the source give for `COc1cccc(-c2nnc3n2N=C(C(C)(C)C)CS3)c1` here?
A: 96.3% (active)

Q: With `COc1ccc(NC(=O)c2c(Nc3ccccc3)sc(C(=O)c3ccc(F)cc3)c2N)cc1` as the compound, how does the inhibition read?
A: 10%

Q: For `O=C(Nc1nnc(S(=O)(=O)N2CCCCCC2)s1)c1ccc(Cl)cc1`, which inhibition is on record?
A: -43%

Q: With `CCOC(=O)COc1ccc2ccccc2c1/C=C/[N+](=O)[O-]` as the compound, how does the inhibition read?
A: 27.3%

Q: For `CCOc1ccc(C(=O)C(CCC(CN(C)C)C(=O)c2ccc(OCC)cc2)CN(C)C)cc1` (stereo unspecified), which inhibition is on record?
A: 12.6%

Q: Which inhibition does the source give for `Cc1ccc(Nc2nnc(-c3ccncc3)s2)c(Br)c1` here?
A: 48%

Q: With `O=C(CCCc1nc(-c2ccc(Cl)cc2)no1)NC1CCCCC1` as the compound, how does the inhibition read?
A: 28.3%

Q: With `Cc1c(-c2ccccc2)oc2c(C(=O)N3CCN(c4ccc([N+](=O)[O-])cc4)CC3)cccc2c1=O` as the compound, how does the inhibition read?
A: 60.9% (active)

Q: Which inhibition does the source give for `COc1ccc2ncn(-c3ccccc3)c2c1` here?
A: 53.8% (active)

Q: Which inhibition does the source give for `Cc1nn(-c2cc(C(F)(F)F)ccc2Cl)c2nc(C(Cl)(Cl)Cl)[nH]c(=O)c12` here?
A: 71.3% (active)

Q: With `c1ccc(C2=Nn3c(nnc3-c3ccncc3)SC2)cc1` as the compound, how does the inhibition read?
A: 70.9% (active)

Q: With `CCc1nn2cc(C(=O)c3cc(Cl)ccc3O)cnc2c1-c1ccc(F)cc1` as the compound, how does the inhibition read?
A: -6%

Q: For `CC(=O)Nc1ccc(S(=O)(=O)Nc2ccc3c(c2)CCC3)cc1`, which inhibition is on record?
A: 85% (active)

Q: For `COc1ccccc1CNc1ncnc2sccc12`, which inhibition is on record?
A: 54.1% (active)

Q: With `Nc1ncncc1-c1ccc2ccccc2c1` as the compound, how does the inhibition read?
A: 16.7%

Q: For `O=C1C(Cl)=C(Nc2ccc(O)cc2)C(=O)c2ccccc21`, which inhibition is on record?
A: 30.4%

Q: Which inhibition does the source give for `Cc1ccc(NC(=O)O/N=C/c2c(C)nn(C(C)(C)C)c2C)cc1Cl` here?
A: 90.2% (active)

Q: For `O=C(Nc1ccc(N2CCN(C(=O)c3ccc(Cl)cc3)CC2)cc1)c1ccc2c(c1)OCCO2`, which inhibition is on record?
A: 86.8% (active)

Q: Which inhibition does the source give for `COc1ccc(/C=C2\SC(=S)N(CCCC(=O)NNC(=O)c3ccccc3O)C2=O)cc1` here?
A: 35.4%

Q: With `Cn1cc(C(=O)CCl)c2ccccc21` as the compound, how does the inhibition read?
A: 77.1% (active)

Q: With `O=S(=O)(Nc1ccc(O)c2ccccc12)c1ccc(Br)cc1` as the compound, how does the inhibition read?
A: 101% (active)

Q: For `CCc1cc(C(=O)NC2CCCc3c2cnn3-c2cccc(C)c2C)n(C)n1` (stereo unspecified), which inhibition is on record?
A: 59.1% (active)

Q: With `COc1cc(F)ccc1CN1CCC(C(=O)Nc2ccc(Oc3ccccc3)nc2)CC1` as the compound, how does the inhibition read?
A: 57% (active)

Q: Which inhibition does the source give for `Cn1cccc1Cc1nnc(SCC(=O)Nc2ccc(Cl)cc2)n1-c1ccc(F)cc1` here?
A: 42%

Q: For `Cc1ccc(S(=O)(=O)Nc2cccc3cccnc23)c([N+](=O)[O-])c1`, which inhibition is on record?
A: 103% (active)

Q: With `CCS(=O)(=O)c1ncc(Cl)c(C(=O)Nc2ccc(C)cc2)n1` as the compound, how does the inhibition read?
A: 99.2% (active)

Q: With `Cc1ccc2cc(C)c(N3CCC(C)CC3)nc2c1` as the compound, how does the inhibition read?
A: 20.9%
